Screening data as filed in PubChem BioAssay.
MEKK2mut PB1 HTS: signal of MEK5 binding to mutant human MEKK2 PB1 domain; bead flow cytometry, Alexa488-MEK5 binding to MEKK2 mutant; percent response, % at 10 µM; 0.35% of 290,000 active; in the data active = percent response above about 24%, passing the limit was not always enough
MEKK2wt PB1 HTS: raises or lowers MEK5 binding to wildtype human MEKK2 PB1 domain; binding response (% of control), % at 10 µM; bead flow cytometry, Alexa488-MEK5 binding to MEKK2 WT; actives lie on both sides; 1.1% of 290,000 active; Q9Y2U5; in the data active = binding response below about 67% or above about 130%
MEKK3 PB1 HTS: raises or lowers MEK5 binding to the human MEKK3 PB1 domain. Q99759. bead-based flow cytometry, Alexa488-MEK5 binding to MEKK3; actives lie on both sides; 0 = blocked by unlabeled MEK5, 100 = vehicle. binding response (% of control), % at 10 µM. 1.4% of 290,000 active. AID 1529;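 active = binding response more than 3 SD above or below the average of its plate-row segment, actives on both sides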;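 also: Alexa488 bead fluorescence after subtracting the streptavidin-only scavenger bead signal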
VLA-4 inh: inhibition in a human VLA-4 binding assay | VLA-4 expressing cells, ligand binding flow cytometry | inhibition, % (about 7 µM as worked out from the volumes in the protocol) | 0.2% of 330,000 active | AID 2557; in the data active = inhibition above about 50%
Target sequence (P13612 whole entry, looked up): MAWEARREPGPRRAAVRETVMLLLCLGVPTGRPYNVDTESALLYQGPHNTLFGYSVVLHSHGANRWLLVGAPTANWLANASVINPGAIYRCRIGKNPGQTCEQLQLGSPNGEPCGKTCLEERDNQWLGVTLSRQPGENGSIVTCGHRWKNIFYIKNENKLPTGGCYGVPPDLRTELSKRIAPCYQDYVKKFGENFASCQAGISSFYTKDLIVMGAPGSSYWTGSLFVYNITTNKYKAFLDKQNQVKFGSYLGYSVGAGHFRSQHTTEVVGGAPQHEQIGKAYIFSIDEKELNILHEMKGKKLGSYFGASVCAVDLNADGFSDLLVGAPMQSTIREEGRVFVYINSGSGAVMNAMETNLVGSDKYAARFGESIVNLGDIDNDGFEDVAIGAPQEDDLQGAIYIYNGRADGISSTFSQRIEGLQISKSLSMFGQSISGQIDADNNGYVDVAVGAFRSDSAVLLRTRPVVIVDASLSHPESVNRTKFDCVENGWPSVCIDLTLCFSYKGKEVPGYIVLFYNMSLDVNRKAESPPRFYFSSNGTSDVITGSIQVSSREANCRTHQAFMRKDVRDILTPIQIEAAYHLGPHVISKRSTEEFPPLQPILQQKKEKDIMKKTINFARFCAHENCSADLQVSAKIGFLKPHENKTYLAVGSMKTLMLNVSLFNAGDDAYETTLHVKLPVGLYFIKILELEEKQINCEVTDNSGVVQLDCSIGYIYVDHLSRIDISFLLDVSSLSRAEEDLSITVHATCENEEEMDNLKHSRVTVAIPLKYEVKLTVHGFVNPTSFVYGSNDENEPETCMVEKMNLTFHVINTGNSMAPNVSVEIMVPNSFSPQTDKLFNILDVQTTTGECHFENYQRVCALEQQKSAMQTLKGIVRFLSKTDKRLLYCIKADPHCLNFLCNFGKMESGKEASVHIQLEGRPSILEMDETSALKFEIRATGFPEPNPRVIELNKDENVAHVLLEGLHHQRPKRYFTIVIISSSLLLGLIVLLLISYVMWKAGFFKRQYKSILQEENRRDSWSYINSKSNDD
MEKK2wt confirm: raises or lowers MEK5 binding to wildtype human MEKK2, retest. shares compounds with MEKK3 PB1 HTS. bead flow cytometry, Alexa488-MEK5 binding to MEKK2 WT; actives lie on both sides. binding response (% of control), % at 10 µM. 2.4% of 5,900 active. AID 1892; in the data active = binding response below about 16% or above about 210%; inactive = in between
MEKK2mut-MEK5: signal of MEK5 binding to mutant human MEKK2, retest. bead flow cytometry, Alexa488-MEK5 binding to MEKK2 mutant. percent response, % at 10 µM. AID 1893. shares compounds with MEKK3 PB1 HTS. 2% of 5,900 active; in the data active = percent response mostly above about 71%, no sharp cut-off; inactive = mostly below about 38%;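 also: higher means compound restores mutant binding toward wildtype level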
MEKK3 confirm: MEKK3-MEK5 PB1 inhibition, single concentration confirmation; shares compounds with MEKK3 PB1 HTS; bead flow cytometry, Alexa488-MEK5 binding to MEKK3; active compounds read low; binding response (% of control), % at 10 µM; 1.8% of 5,900 active; AID 1894;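 active = binding response below 72% of control, or above a set upper limit, though filed actives all read lower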;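 also: 100% = DMSO only wells and 0% = binding blocked by excess unlabeled MEK5; lower values mean stronger disruption of MEK5 binding to MEKK3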
Active calls of the source: *; i = inactive; nt = no result given; [ ] = another dose, or the depositor's remark. Sampled rows, rich in hits. Any-hit rate of the full collection: about 2.2%.

SMILES	MEKK2mut PB1 HTS	MEKK2wt PB1 HTS	MEKK3 PB1 HTS	VLA-4 inh	MEKK2wt confirm	MEKK2mut-MEK5	MEKK3 confirm
Cc1ccc(S(=O)(=O)N(C)C)cc1-n1c(SCC(=O)N(C)C)nc2ccccc2c1=O	-3	94	95	-3	nt	nt	nt
COc1cccc(NC(=S)N2CCN(C)CC2)c1	9	109	105	-5	nt	nt	nt
CCOC(=O)C1CCN(C(=O)CCc2ccc(S(=O)(=O)NCC(C)C)cc2)CC1	26*	113	114	-35	117	4	102
O=C(Cc1ccc([N+](=O)[O-])cc1)Nc1nnc(C2CC2)s1	1	107	171*	8	104	-1	101
C(=C\c1ccco1)/C1=NN(c2ccccc2)C(c2ccco2)C1 (configuration not stated)	2	78	129*	-369	98	-3	102
Cc1nn2c(COc3ccc(NC(=O)c4ccccc4)cc3)nnc2c2ccccc12	1	109	147*	0	102	1	101
Cc1ccc2[nH]c(C(=O)NCCN3CCCC3)cc2c1	9	137*	109	5	110	-6	98
Cc1cccc2cncc(OCc3nnc(SC(F)F)n3C)c12	-2	80	73*[inhibitor]	15	107	5	108
O=C(N/C(=C\c1ccccc1)C(=O)N1CCOCC1)c1cccc(Br)c1	7	102	100	-5	nt	nt	nt
O=C(CNS(=O)(=O)c1ccc(Br)cc1)NCc1ccncc1	1	97	100	-7	nt	nt	nt
CN(C(=O)COC(=O)c1cc(S(=O)(=O)N2CCOCC2)ccc1F)C1CCS(=O)(=O)C1 (configuration not stated)	nt	nt	nt	3	nt	nt	nt
O=C(COC(=O)c1cccc(Br)c1)NCCC1=CCCCC1	1	98	95	-5	nt	nt	nt
N#C/C(=C\c1ccccc1OCc1ccc(C(=O)O)cc1)c1ccccc1	-14	55	50*[inhibitor]	6	110	2	100
CC(C)(C)c1ccc(/C=N/NC(=O)C(=O)NCCCN2CCOCC2)cc1	-2	101	105	-3	nt	nt	nt
CCC(c1nnc(SCC(=O)Nc2ccc(C(=O)N(C)C)cc2)n1Cc1ccccc1)N(C)C (configuration not stated)	2	103	100	0	nt	nt	nt
Cc1ccc(C)c(-n2c(SCC(=O)Nc3nnc(C)s3)nnc2-c2ccoc2C)c1	-21	2.0*[inhibitor]	2.0*[inhibitor]	4	109	16	110
O=C(NCc1ccc(-c2nc3ccccc3s2)cc1)c1ccco1	-1	99	100	1	nt	nt	nt
C/C(=N/NC(=O)c1sc(NS(=O)(=O)c2ccccc2)nc1C)c1ccc(F)cc1	0	105	153*	10	101	-1	102
O=C(NNC(=O)c1cccs1)c1ccc(Cl)c(Cl)c1	2	109	149*	-1	97	-2	97
COc1ccc2c(/C=C/c3cc[n+](C)cc3)c[nH]c2c1	48*	168*	104	i	101	-1	93
C=CCNC(=S)NNC(=O)CC12CC3CC(CC(C3)C1)C2	1	101	103	-1	nt	nt	nt
COc1cc(CCCN2C(=S)NC[C@@H]2Cc2ccccc2)cc(OC)c1OC	2	0.0*[inhibitor]	1.0*[inhibitor]	3	102	0	104
O=C(CSC(=S)N1CCCC1)N1CCN(S(=O)(=O)c2cccc([N+](=O)[O-])c2)CC1	3	97	98	-8	nt	nt	nt
CCCN1CNC(=S)N(c2ccc(C(=O)OCC)cc2)C1	-1	98	92	-14	nt	nt	nt
C/C(=N/NC(=O)c1ccco1)c1ccc(NC(=O)c2ccc(F)cc2)cc1	-3	97	99	0	nt	nt	nt
SMILES	MEKK2mut PB1 HTS	MEKK2wt PB1 HTS	MEKK3 PB1 HTS	VLA-4 inh	MEKK2wt confirm	MEKK2mut-MEK5	MEKK3 confirm
CCOC(=O)NC(=O)/C(N=Nc1cc(C)cc(C)c1)=C(\C)O	1	103	97	15	nt	nt	nt
CS(=O)(=O)N1N=C(c2ccc(Br)cc2)CC1c1ccc2c(c1)OCO2 (configuration not stated)	83*	14*	94	-106	103	-2	96
O=C1Nc2ccc([N+](=O)[O-])cc2OC1CCN1CCCC1 (configuration not stated)	5	114	141*	4	101	1	101
CC(=O)c1cccc(NC(=O)C(C)OC(=O)c2ccc(Br)o2)c1 (configuration not stated)	nt	nt	nt	0	nt	nt	nt
O=S(=O)(NC(=S)NC1CCCCC1)c1ccccc1	-23	6.0*[inhibitor]	4.0*[inhibitor]	1	99	-2	100
Nn1c(-c2ccccc2)cc(-c2ccccc2)cc1=O	nt	nt	nt	-7	nt	nt	nt
Cn1c(-c2ccc3c(c2)OCO3)cnc1NCc1cccc(O)c1	-3	85	83	0	nt	nt	nt
CCOCCCNC(=S)Nc1cc(C)cc(C)c1	1	116	141*	3	104	-2	106
COc1cccc(/C(C)=N/NC(=O)c2cc(-c3cccnc3)nc3ccccc23)c1	-1	104	129*	-7	102	1	104
O=C(CCN1CCCCC1=O)NC1CCCN(Cc2ccc(Cl)cc2)C1 (configuration not stated)	4	109	105	1	nt	nt	nt
CC(C)(C)OC(=O)N1CCC(c2c(C(=O)NCC3CCN(C4CCCC4)C3)cnn2-c2ccccc2Cl)CC1 (configuration not stated)	5	122	103	1	nt	nt	nt
CCN1CCc2c(sc(N)c2C#N)C1	4	76	93	-86	nt	nt	nt
COCC(=O)N(CCc1ccc(OC)c(OC)c1)Cc1cc2cc(C)ccc2nc1Cl	1	104	98	10	nt	nt	nt
O=C(O)CNC(=O)c1ccc(NC(=O)/C(=C/c2cccc([N+](=O)[O-])c2)NC(=O)c2ccco2)cc1	6	104	97	-4	nt	nt	nt
CCOc1ccc(-n2nnnc2SCC(=O)Nc2cccc(O)c2)cc1	11	113	113	6	nt	nt	nt
CC(C)CCn1c(Br)nc2c1c(=O)n(CC(N)=O)c(=O)n2C	-15	2.0*[inhibitor]	2.0*[inhibitor]	-8	99	-3	99
COc1ccc(NC(=O)N2CCN(c3ccc([N+](=O)[O-])cc3)CC2)cc1	-9	91	101	16	nt	nt	nt
CCOc1ccc(C2=C/C(=C/c3cccnc3)C(=O)O2)cc1	-2	84	82*[inhibitor]	0	37	-17	59*
CC(C)(C)CC(=O)Nc1cc2c3c(c1)CCN3C(=O)CC2	-30	72	61	4	nt	nt	nt
